Only some compounds are listed: those with a hit (about 21% of all), similar ones and a draw of the others.
IL-1B inflam inh: blocks inflammasome-driven IL-1 beta release. activity change, % at 57.5 µM. hit rate 4.7% among 360,000. AID 743279. THP-1 LPS/ATP IL-1B secretion, AlphaLISA, 16 h; stronger effect = lower value; in the data active means activity change below about -50%; inconclusive means mostly about -30% to -49%
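Secreted IL-1B measured by AlphaLISA bead assay after 16 h compound exposure of THP-1 cells; compounds (final up to 57.5 uM) added 1 h before LPS (250 ng/mL) and ATP (1.25 mM) stimulation; lower signal means less secretion.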
DT40 TDP1 no CPT: qHTS for Inhibitors of human tyrosyl-DNA phosphodiesterase 1 (TDP1): qHTS in cells in absence of CPT; DT40 Tdp1-/- hTDP1 cells, no CPT, ATP luminescence, 48 h; Potency, µM (top dose mostly 46.2 µM), for the others: at the top dose activity change, negative = growth inhibition, most hits filed as inhibitors; hit rate 15% among 420,000; further: potency means the concentration at half of the fitted maximal effect; nearly all actives have a fitted effect of over 55% in size
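Luminescent ATP content (CellTiter-Glo) served as the growth readout. Knockout chicken DT40 cells expressing human TDP1 were exposed to compounds without camptothecin for a minimum 48 hr at 37 °C.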
Gal4-VP16 FLuc: inhibits Gal4-VP16 luciferase reporter, ROR gamma counter-screen | Drosophila S2 Gal4-VP16 UAS-luciferase, luminescence, 20 h | Potency, µM (series often up to 53.6 µM), without a hit: top-dose activity, negative = inhibition, most hits filed as inhibitors | hit rate 3.5% among 310,000 | AID 2546;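 further: Gal4-VP16 expression switched on by copper sulfate through the metallothionein promoter; potency means the concentration at half of the fitted maximal effect; nearly all actives have a fitted effect of over 50% in size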
TDP1 cell CPT: growth inhibition of DT40 Tdp1-/-;hTDP1 cells with camptothecin (screen for TDP1 inhibitors); Potency, µM (top dose mostly 46.2 µM), inactives show at the top dose activity change, negative = growth inhibition, actives largely listed as inhibitors; hit rate 12% among 420,000; AID 686979; chicken DT40 Tdp1-/-;hTDP1 cells + 20 nM CPT, ATP luminescence, 48 h; further: potency means the concentration at half of the fitted maximal effect; nearly all actives have a fitted effect of over 55% in size
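Chicken DT40 Tdp1-/- cells complemented with human TDP1, 400 cells/well, exposed to compounds plus 20 nM camptothecin for at least 48 h at 37 C; viability read as ATP content by CellTiter-Glo luminescence.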
RORg inh: blocks mouse ROR gamma transcriptional activity; P51450; Drosophila S2 Gal4-RORgamma UAS-luciferase reporter, 20 h; Potency, µM (highest dose often 53.6 µM), inactives show at the highest dose activity change, negative = inhibition, actives largely listed as inhibitors; hit rate 5.4% among 310,000; further: potency means the concentration at half of the fitted maximal effect; nearly all actives have a fitted effect of over 60% in size
Target sequence (P51450 whole entry, looked up, the tested form may be a part): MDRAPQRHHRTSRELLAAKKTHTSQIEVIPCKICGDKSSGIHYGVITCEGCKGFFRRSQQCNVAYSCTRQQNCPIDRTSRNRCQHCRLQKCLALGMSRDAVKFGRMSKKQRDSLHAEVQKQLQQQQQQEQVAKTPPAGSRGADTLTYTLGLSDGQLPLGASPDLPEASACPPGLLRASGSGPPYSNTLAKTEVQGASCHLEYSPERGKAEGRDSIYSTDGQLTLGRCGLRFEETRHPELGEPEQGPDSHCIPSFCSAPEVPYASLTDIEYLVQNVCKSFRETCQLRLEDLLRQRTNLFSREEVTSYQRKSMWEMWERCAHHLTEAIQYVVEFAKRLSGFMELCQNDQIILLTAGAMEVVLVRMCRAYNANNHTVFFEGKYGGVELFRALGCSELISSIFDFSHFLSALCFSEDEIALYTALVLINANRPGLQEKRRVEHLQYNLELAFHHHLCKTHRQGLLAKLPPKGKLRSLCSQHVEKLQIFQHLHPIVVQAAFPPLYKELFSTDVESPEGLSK
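Compounds are pin-transferred onto Drosophila Schneider cells expressing a copper-inducible Gal4–ROR gamma transactivation domain fusion. After 1 hr, copper sulfate is added to 700 uM final; luciferase is read 20 hr later.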
ELG1 repair inh: ELG1-dependent DNA repair inhibition; HEK293T ELG1-luciferase reporter, luminescence, 16 h; DNA damage induced by 5-fluorouridine; Potency, µM (doses to about 46.1 µM), for inactives: at the top dose activity change, negative = inhibition, actives largely listed as inhibitors; hit rate 2.3% among 330,000; AID 504467; further: potency means the concentration at half of the fitted maximal effect; nearly all actives have a fitted effect of over 55% in size
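HEK293T cells expressing luciferase-tagged ELG1 (2,000/well) received 5-Fluorouridine plus compound or DMSO for 16 hr at 37 °C. Luciferase was read by ONE-Glo luminescence after 30 min at room temperature.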
* hit, by the source's call; u = inconclusive; x = not tested or not shown; [ ] = remark or other dose. Unless noted, the call rests on the fitted dose curve; in most records, active means well fitted curve in the direction sought with a large enough effect; inconclusive means small, poorly fitted or top-dose-only effect, or another doubt; inactive means no such curve, though single readings can be large; an effect the other way counts as inactive or inconclusive. On the % scale 0 is the no-effect control and ±100 the full control effect.

SMILES	IL-1B inflam inh	DT40 TDP1 no CPT	Gal4-VP16 FLuc	TDP1 cell CPT	RORg inh	ELG1 repair inh
COC(=O)c1ccc(NC(=O)c2cc(=O)c3ccc(C)cc3o2)cc1	x	-6.0%	x	-20.4%	x	x
Cc1cccc(N2CCN(C(=O)C3CCCN(S(=O)(=O)c4cccc5nsnc45)C3)CC2)c1C (stereo not drawn)	x	18.4µM*	x	2.6%	x	x
O=C(O)c1cccc2cccc(-c3c4ccc(=O)c(O)c-4oc4c(O)c(O)ccc34)c12	-17.5	7.31µM*	x	10.3µM*	x	x
O=C(C=CC(=O)OC1CCCCC1)OC1CCCCC1	-87.9*	u	x	-28.1%	x	x
c1ccc(CCn2nnnc2C(c2cccnc2)N2CCN(c3ccccc3)CC2)cc1 (stereo not drawn)	-15.9	11.2µM*	-28.8%	13µM*	u	-1.3%
COc1ccc(C(C(=O)NCc2ccccc2)n2c(=O)c(-c3cc4ccccc4[nH]3)nc3ccccc32)cc1 (stereo not drawn)	6.7	u	x	u	x	x
O=C(NC(=O)c1ccc(F)cc1)Nc1nc(-c2cccs2)cc(C(F)(F)F)n1	-9.9	u	-2.3%	u	u	u
Cn1c(=O)c2c(nc(CN3CCN(C(=O)c4ccco4)CC3)n2CCCc2ccccc2)n(C)c1=O	9.6	20.6µM*	-4.3%	u	35.7%	u
CCOC(=O)C1CN(C(=O)OCC)CC1=NNC(N)=O (stereo not drawn)	-5.5	-17.5%	x	-8.3%	x	x
CC(C)(C)OC(=O)N1CCC(c2c(C(=O)N3CCOCC3)cnn2-c2ccccc2Cl)CC1	x	0.6%	x	5.3%	x	x
NC(=O)c1nsc(C(=O)N(Cc2ccco2)C(C(=O)NCc2ccc(F)cc2)c2ccc(O)cc2)c1N (stereo not drawn)	u	u	6.7%	16.4µM*	13.2%	11.6µM*
C#CC[N+]1(CC#Cc2cccc(C)c2)CCCCC1	11.5	2.31µM*	1.9%	2.59µM*	1.1%	u
O=C(NCC1CCCO1)Nc1ccc(Cl)cc1 (stereo not drawn)	3.2	u	-2.2%	u	5.6%	x
O=C(C1CCCN(S(=O)(=O)c2cccc3nsnc23)C1)N1CCN(c2ccccc2)CC1 (stereo not drawn)	x	20.6µM*	x	16.4µM*	x	x
CN(Cc1cnn(Cc2ccccc2)c1)C(=O)c1cccc(S(=O)(=O)N2CCOCC2)c1	54.2	5.8µM*	x	7.31µM*	x	-21.1%
COc1ccc(NC(=O)Nc2ccc(C)cc2OC(F)F)cc1OC	-11.1	20.6µM*	u	u	u	u
O=C(Cn1cc(S(=O)(=O)c2ccccc2)c(=O)c2cc3c(cc21)OCO3)Nc1ccccc1	x	-13.4%	x	-10.3%	x	x
CCOc1cc(OCC)c(C(=O)CCC(=O)O)cc1OCC	x	-29.6%	2.0%	0.1%	-2.6%	x
Clc1ccc(SCNc2ccccc2Cl)cc1	u	u	0.7%	9.2µM*	-26.2%	0.6%
CCCn1c(-c2ccc(F)cc2)nc2c(NC3CCN(Cc4ccccc4)CC3)nc(C)nc21	x	x	-15.9%	x	u	x
CN1C(=O)[C@H]2[C@@H](c3ccc(C(F)(F)F)cc3)N[C@]3(CCCN(CC4CCCCC4)C3=O)[C@H]2C1=O	-13.8	10.3µM*	x	20.6µM*	x	x
NC(=O)C1(N2CCCCC2)CCN(CC(=O)Nc2cc(Cl)ccc2Cl)CC1	-9.9	-21.7%	2.2%	-21.3%	0.8%	u
CCN1CCN(S(=O)(=O)c2c[nH]c(C(=O)OC)c2)CC1	-8.1	1.6%	-13.8%	-16.2%	0.9%	14.5%
COc1ccc2c(c1)-c1nc(NC(=O)c3cc(OC)c(OC)c(OC)c3)sc1CC2	x	18.4µM*	x	u	x	x
CCOc1ccc(OCCCC(=O)NNC(=O)c2ccncc2)cc1	7.5	4.3%	x	10.4%	x	27.2%
SMILES	IL-1B inflam inh	DT40 TDP1 no CPT	Gal4-VP16 FLuc	TDP1 cell CPT	RORg inh	ELG1 repair inh
O=C(Nc1nnc(CSCc2ccc(F)cc2)s1)c1cccc([N+](=O)[O-])c1	26.6	u	20µM*	u	11.2µM*	-19.4%
COc1cccc2cc(-c3nc4ccc(C)cc4[nH]3)c(=O)oc12	x	u	x	-10.0%	x	x
CCc1n[nH]c(=S)n1/N=C/c1c(O)ccc2ccccc12	6.0	0.1%	20µM*	8.8%	u	3.8%
CCN(C(=O)Cn1c(Cl)nc2c1c(=O)n(C)c(=O)n2C)C1CCCCC1	11.1	20.6µM*	x	20.6µM*	x	-12.6%
Cc1[nH]n(-c2ccccc2)c(=O)c1C(=O)Nc1ccccc1	14.1	16.4µM*	-10.6%	8.2µM*	8.2%	u
O=C(NCc1ccccn1)C(=O)NCc1ccccn1	14.9	-2.7%	-15.5%	11.2%	13.5%	10.3%
Cc1ccc(-c2cc(C(F)(F)F)n3ncc(C(=O)N4CCN(C)CC4)c3n2)cc1	u	-12.9%	-6.7%	4.8%	5.1%	9.2µM*
CCc1ccccc1OCC(=O)Nc1cccc(S(=O)(=O)N2CCCC2)c1	-2.9	16.4µM*	x	u	x	-27.8%
O=C(CSc1nc(-c2ccccc2)cs1)NCc1ccco1	-8.5	u	8.9%	-11.4%	u	u
COC(=O)c1ccc2nc(C3CCCCC3)c(Cc3cccc(Cl)c3)n2c1	11.5	16.4µM*	x	u	x	x
CCOc1ccc(NC(=O)NC23CC4CC(CC(C4)C2)C3)cc1	-66.9*	23.1µM*	-6.1%	20.6µM*	11.2%	u
Cc1cc(C)c(NC(=S)NC(=O)c2ccc(-c3ccccc3)cc2)c(C)c1	-17.4	20.6µM*	5.62µM*	u	4.47µM*	12.0%
O=C(COC(=O)c1cc(S(=O)(=O)N2CCCCC2)ccc1N1CCOCC1)c1ccccc1Cl	-1.2	-28.0%	x	-13.5%	x	x
CC1(C(=O)Nc2ccc3ccccc3c2)CCC(=O)N1CCCn1ccnc1 (stereo not drawn)	3.2	-10.9%	x	-1.8%	x	x
